Assay results taken from publication PMC5540273 (PLoS ONE, 2017).

Tested on: T1, LKB1
T1 construct: gene STK11
Conditions: concentration: 1 μM, replicates: in singlicate; n = 1
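Also: KINOMEscan kinase panel screen.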

| Compound | %Inh [%] |
| --- | --- |
| CCc1nc(-c2cccc(C)c2)c(-c2ccnc(NCc3ccccc3)c2)s1 | 0 |
| O=c1cc(N2CCOCC2)nc2n(Cc3cccc4ccccc34)ccn12 [GSK2333389] | 2 |
| CN1c2ccc(NCc3ccc(F)cc3)cc2-c2c(cnn2C)S1(=O)=O | 23 |
| Cc1ccc(NC(=O)c2ccnc(N3CCN(C)CC3)c2)cc1-c1ccc(C(=O)NCC2CC2)cc1 [GW775604] | 28 |
| Cc1ccc(C(=O)NCC(N)=O)cc1-n1c(C)cc(OCc2ccc(F)cc2F)c(Br)c1=O | 0 |
| COCCNC(=O)c1ccc(-c2cc(C(=O)NC3CC3)cc(F)c2C)cc1 [GW868318] | 49 |
| COc1ccc(Nc2ncc(C#N)c(Nc3ccccc3C(N)=O)n2)cc1N1CCN(C)CC1.Cl [GSK1558669] | 58 |
| COc1ccc(S(=O)(=O)NC2CCN(c3cc(C)nc(Nc4cccc(C#N)c4)n3)CC2)cc1.O=C(O)C(F)(F)F [GSK1653539] | 7 |
| COc1ccc(Nc2nccc(N3CCC(NC(=O)Nc4cc(C)ccc4C)C3)n2)cc1 (stereo not shown) [GSK1379741] | 0 |
| CC(C)(C)n1cnc2c(N)ncnc21 [SKF-97359] | 56 |
| COc1cc2ncn(-c3cc(OCc4sccc4Cl)c(C(N)=O)s3)c2cc1OC [GSK448459] | 0 |
| COC(=O)Nc1nc2cc(Oc3ccc(NC(=O)Nc4cc(F)ccc4F)cc3)ccc2[nH]1.Cl [GW701424] | 0 |
| Cc1c2ccc(N(C)c3ccnc(Nc4cccc(S(N)(=O)=O)c4)n3)cc2nn1Cc1ccccc1.Cl.Cl [GW787226] | 48 |
| O=C(NCCNc1ccnc(Nc2ccc(F)cc2)n1)c1cc2ccccc2s1 [GSK1379874] | 1 |
| CCn1cnc2c(N)ncnc21 [GW345098] | 26 |
| O=C1Cc2cc(Nc3nc(NCc4cccc(S(=O)(=O)C(F)(F)F)c4)ncc3C(F)(F)F)ccc2N1 | 0 |
| Cl.Oc1cccc(Nc2ccnc3cc(-c4ccncc4)ccc23)c1 [GW494601] | 0 |

| Compound | %Inh [%] |
| --- | --- |
| Cn1cc(-c2ccc3c(c2)CCN3C(=O)Cc2ccccc2Cl)c2c(N)ncnc21 [GSK2608885] | 17 |
| NS(=O)(=O)CCc1cccc(Nc2nccc(-c3c(-c4cccc(NC(=O)c5c(F)cccc5F)c4)nn4ccccc34)n2)c1 [GSK336735] | 1 |
| O=c1cc(N2CCOCC2)nc2n(Cc3cccc(Cl)c3Cl)c(C3CC3)nn12 [GSK2358994] | 15 |
| COc1ccc(COc2cc(-n3cnc4ccccc43)sc2C(N)=O)cc1 [GSK1024304] | 1 |
| c1ccc(-c2n[nH]cc2-c2ccnc3ccccc23)nc1 [GW271431] | 18 |
| CN(C1=C(c2ccccc2)C(=O)NC1=O)c1ccccc1 [SB-334860] | 5 |
| COc1ccc(CNC(=O)NC2CCN(c3ccnc(Nc4ccc(OC)cc4)n3)C2)cc1 (stereo not shown) [GSK1379727] | 15 |
| COc1cc2c(cc1OC[C@@H](O)CO)ncc1c3ccc(C#N)cc3[nH]c21 | 0 |
| c1ccc(-c2cc(-c3c[nH]nc3-c3ccccn3)ccn2)cc1 [GW576604] | 17 |
| Cc1cccc(-c2nc(-c3ccc(S(C)(=O)=O)cc3)sc2-c2ccncc2)c1 | 0 |
| Cc1cccc(Cn2ccn3c(=O)cc(N4CCOCC4)nc23)c1 [GSK2297542] | 21 |
| Fc1ccc(-c2nn3c(OCC(F)(F)F)cccc3c2-c2ccncc2)cc1 [GW514784] | 9 |
| N#Cc1c(N2CCOCC2)sc(-c2ccn[nH]2)c1-c1ccc(Cl)cc1 | 25 |
| COc1cc2c(cc1OCCN1CCN(C)CC1)ncc1c3ccc(C#N)cc3[nH]c21 | 29 |
| CC(=O)Nc1ccc(COc2ccc(Nc3ccnc4cc(-c5ccccn5)ccc34)cc2)cc1.Cl [GW440148] | 20 |
| [2H]C([2H])(c1cccc(C(F)(F)F)c1C)n1ccn2c(=O)nc(N3CCOCC3)cc12 [GSK2336394] | 0 |
| COc1ccc(Nc2nccc(N3CCC(NC(=O)Nc4cccc(C(C)=O)c4)C3)n2)cc1 (stereo not shown) [GSK1379731] | 5 |
